This is an account of results in PubChem BioAssay (NCATS).

Inconclusive results are not listed. A call without a number means that no potency is given here. Activity calls are given as the source filed them. Calls follow the shape of the dose curve; as a rule, active = well fitted inhibition curve with a large enough effect; inconclusive = small, poorly fitted or top-dose-only effect; inactive = flat fitted curve, though single readings scatter.
Potency is read from the fitted curve at half-maximal effect.

The subject of this test is Zika virus NS2B-NS3 protease. The experiment in a line: Primary screen GU AMC qHTS for Zika virus inhibitors (AID 1347154). Also: nearly all actives have a fitted effect of over 70% in size. The note with it: Zika NS2B-NS3 unlinked protease, AMC fluorogenic substrate; series mostly up to 54.1 µM. In short, it runs like this: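 Unlinked Zika NS2B hydrophilic domain–NS3 protease complex at 25 nM in 10 mM Tris-HCl pH 8.0, 0.01% Tween 20, with an AMC peptide substrate. Fluorescence change (340/450 nm) over 15 min at room temperature, normalized to controls, fitted to 4-parameter Hill.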
For the molecule `C[C@]12CC[C@H](O)CC1=CCC1C2CC[C@]2(C)C(n3cnc4ccccc43)=CCC12` (some centres undefined), the Potency entry was “inactive”.

As for `COc1cc(C)c(Sc2cnc(NC(=O)c3ccc(CNC(C)C(C)C)cc3)s2)cc1C(=O)N1CCN(C(C)=O)CC1` (centres undefined), the Potency entry is “inactive”.

As for `CC(C)(O)CCc1ccc(OCc2cc(-c3cccc(OC(F)F)c3)c3ncccc3c2)cc1`, the Potency result was “inactive”. For the molecule `CC(C)c1noc(N2CCC(COc3ccc(-c4ccc(S(C)(=O)=O)cc4)nc3)CC2)n1`, the Potency result is “inactive”.

For the molecule `O=c1[nH]c(=O)n(C2CCCO2)cc1F` (centres undefined), the Potency entry was “inactive”. Next, `Cn1c2cc(S(C)=O)sc2c2cnn(Cc3cccc(N)c3)c(=O)c21` (centres undefined): “inactive”; `CC(C)=CCCC(C)=CCCC(C)=CCSc1ccccc1C(=O)O`: 13.6 µM (active). Next, `CCCCOc1c(C(=O)c2c(F)cc(C)cc2F)cnc2n[nH]cc12`: “inactive”. As for `CNC(=O)c1ccc(-c2cnc3ncc(Cc4ccc5ncccc5c4)n3n2)cc1F`, the entry is “inactive”.

Turning to `COc1ccc2c(OCc3nnc4ccc(-c5ccccc5)nn34)ccnc2c1`, the Potency entry was “inactive”.

Consider `C1=CCOCc2cc(ccc2OCCN2CCCC2)Nc2nccc(n2)-c2cccc(c2)OCC1`, for which the Potency entry was “inactive”. For the molecule `c1nc2nc(Nc3ccc(N4CCOCC4)cc3)nc(NC3CCCCC3)c2[nH]1`, the Potency entry is “inactive”. As for `OCc1ccc(-c2ccc(-c3ccc(CO)s3)o2)s1`, the figure is 26.7 µM (active); as for `O=C(NCCS(=O)(=O)c1ccc(C(F)(F)F)cn1)c1ccc(Cl)cc1`, “inactive”; as for `O=C(O)[C@H](Cc1c[nH]c2ccccc12)N1C(=O)c2ccccc2C1=O`, “inactive”. Next, `COc1cc2c(Nc3ccc(NC(=O)c4ccccc4)cc3)ncnc2cc1OCCCN1CCOCC1`: “inactive”; `COc1cc(C(C)C)c2c(c1)S(=O)(=O)N(COc1cc(=O)n3cccc(OCCN4CCCCC4)c3n1)C2=O`: “inactive”; `Cn1cncc1[C@@](N)(c1ccc(Cl)cc1)c1ccc2c(c1)c(-c1cccc(Cl)c1)cc(=O)n2C`: “inactive”. Next, `CNC(=O)c1cc(Oc2ccc(NC(=O)Nc3cc(C(C)(C)C)nn3-c3ccc4ncccc4c3)c(F)c2)ccn1`: “inactive”; `CCOc1ccccc1OCCNC(C)Cc1ccc(OC)c(S(N)(=O)=O)c1` (centres undefined): “inactive”; `O=C(O)CCCc1c[nH]c2ccccc12`: “inactive”. Regarding `COc1c(N2C[C@@H]3CCCN[C@H]3C2)c(F)cc2c(=O)c(C(=O)O)cn(C3CC3)c12`, the Potency was 30.4 µM (active). Next, `CC1COC2(CCN(c3nc(=O)c4cc(C(F)(F)F)cc([N+](=O)[O-])c4s3)CC2)O1` (centres undefined): “inactive”; `Nc1nc(NCCNc2ncc(-n3ccnc3)c(-c3ccc(Cl)cc3Cl)n2)ccc1[N+](=O)[O-]`: “inactive”; `O=C1CCC[C@@H]2[C@H]3CCC[N+]4([O-])CCC[C@@H](CN12)[C@@H]34` (some centres undefined): “inactive”.

As to `CC[C@H](CO)Nc1nc(NCc2ccccc2)c2ncn(C(C)C)c2n1`, the Potency result is “inactive”. On to `Clc1cccc(-c2nnnn2Cc2cccnc2)c1Cl`, for which the Potency entry was “inactive”. As for `NC1(Cc2ccc(Cl)cc2)CCN(c2ncnc3[nH]ccc23)CC1`, the entry is “inactive”.

`COC(=O)C1=C(C)NC(C)=C(C(=O)OCCN2CCN(C(c3ccccc3)c3ccccc3)CC2)C1c1cccc([N+](=O)[O-])c1` (centres undefined): the Potency result was “inactive”. In the case of `COc1cc2ncn(-c3cc(OCc4ccccc4C(F)(F)F)c(C(N)=O)s3)c2cc1OC`, the Potency entry is “inactive”. Turning to `CN(C1CCc2c(c3ccccc3n2CC(=O)O)C1)S(=O)(=O)c1ccc(F)cc1` (centres undefined), the Potency result was “inactive”. As for `CCCNC(=O)Nc1ccc(Oc2ncnc3cc(OC)c(OC)cc23)cc1Cl`, the entry is “inactive”. With `O=C(O)CO.[NH2-].[NH2-].[Pt+2]`, the Potency entry is “inactive”. As to `CC(=O)OCCN1C(=O)c2c(C)nc3ccc(S(=O)(=O)N4CCOCC4)cc3c2C1=O`, the Potency entry was “inactive”. Next, `O=C(c1cncc(Br)c1)N1CCC(N2CCCC2)CC1`: “inactive”; `CC(=O)c1c(C)c2cnc(Nc3ccc(N4CCNCC4)cn3)nc2n(C2CCCC2)c1=O`: “inactive”. Next, `Cc1cc(Nc2cc(N3CCN(C)CC3)nc(C=Cc3ccccc3)n2)n[nH]1`: “inactive”. With `Nc1ccn([C@@H]2CS[C@H](CO)O2)c(=O)n1`, the Potency result was “inactive”. As for `c1cc(-c2cnn3cc(-c4ccc(OCCN5CCCCC5)cc4)cnc23)ccn1`, the entry is “inactive”.
